# Bioassay records: PubChem BioAssay, Sanford-Burnham Center for Chemical Genomics
# Most compounds without a hit are left out; they make up all but 31% or so of the library.
# CYP2C19 act: activators of human cytochrome P450 2C19 | P33261 | recombinant CYP2C19, luciferin-H EGE luminescence; stronger effect = higher value; 0 = fully inhibited enzyme, 1 = untreated enzyme | activation factor at 5 µM | 96,000 tested, under 10 active | AID 1025;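 active means activation factor of at least 2 at 5 µM in the primary screen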;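 further: 0 = wells with 2.5 mM tranylcypromine and 1 = vehicle-only wells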
# CYP2C9 inh: human CYP2C9 inhibition; P11712; 96,000 tested, 20% active; inhibition, % at 5 µM; CYP2C9 Supersomes, luciferin-H conversion, luminescence; AID 777;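 active means blocking of liver enzyme CYP2C9 beyond about 50% at 5 µM, limit read from the data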
# Target sequence (P11712 whole entry, looked up): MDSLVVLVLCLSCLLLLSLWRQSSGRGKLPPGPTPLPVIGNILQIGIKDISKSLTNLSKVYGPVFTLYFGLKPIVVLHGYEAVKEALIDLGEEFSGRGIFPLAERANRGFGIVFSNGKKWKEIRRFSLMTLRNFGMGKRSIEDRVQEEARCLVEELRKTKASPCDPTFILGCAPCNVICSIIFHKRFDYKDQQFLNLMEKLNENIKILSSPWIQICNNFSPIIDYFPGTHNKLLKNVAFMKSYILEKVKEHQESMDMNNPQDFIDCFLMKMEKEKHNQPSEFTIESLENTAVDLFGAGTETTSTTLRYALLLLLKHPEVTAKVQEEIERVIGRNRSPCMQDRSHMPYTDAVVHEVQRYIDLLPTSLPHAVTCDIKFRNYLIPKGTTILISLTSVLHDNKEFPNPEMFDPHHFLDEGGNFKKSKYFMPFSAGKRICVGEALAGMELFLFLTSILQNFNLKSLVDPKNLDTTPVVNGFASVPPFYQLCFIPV
# CYP2C9 act: increases human cytochrome P450 2C9 activity; P11712; recombinant CYP2C9, luciferin-H conversion, luminescence; stronger effect = higher value; factor 1 = untreated enzyme, 0 = blocked; activation factor at 5 µM; 96,000 tested, 1.4% active;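 active means activation factor of 2 or more for CYP2C9 at a 5 µM dose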;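 further: 0 = sulfaphenazole-blocked wells and 1 = vehicle-only wells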
# CYP2C19 inhib: human CYP2C19 inhibition; P33261; CYP2C19 Supersomes, luciferin-H EGE luminescence, 30 min; inhibition, % at 5 µM; 96,000 tested, 21% active;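 active means CYP2C19 inhibition above a set limit at 5 µM in the primary screen, cut at about 50% in these data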;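 further: plate controls were negative control wells for no effect and 2.5 mM tranylcypromine positive control for full effect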
# PLAP activator: activates human placental alkaline phosphatase | AID 696 | activation fold at 20 µM | 96,000 tested, 1.2% active | purified PLAP enzyme, luminescent substrate read-out; stronger effect = higher value | P05187; in the data active means activation fold above about 2
# The depositor's hits bear a star; x = no result given.
SMILES,CYP2C19 act,CYP2C9 inh,CYP2C9 act,CYP2C19 inhib,PLAP activator
CCOC(=O)COn1c(=O)c(=O)n(OC)c2ccccc21,1.2,-1.7,1,-20.4,1.2
CC(C)CCNC(=O)NC(=O)Cn1cc(C(F)(F)F)ccc1=O,0.6,34.6,0.7,38.4,0.9
O=C(Nc1ccc2c(c1)OCO2)C1CCCN(c2nc3ccccc3s2)C1 (centres undefined),0.5,54.2*,0.5,48.0,1
CN(C)S(=O)(=O)N1CCN(S(=O)(=O)c2ccc3ccccc3c2)CC1,0.9,-6.7,1.1,6.1,1
Cn1c(C(=O)N2CCC(C(=O)N3CCOCC3)CC2)cc2sccc21,1.1,-2.3,1,-8.3,1.2
Clc1ccccc1OCCn1cnc2ccccc21,0.2,69.2*,0.3,79.6*,1
COCCn1c(SCC(=O)OC(C)C)nnc1-c1ccccc1,0.6,-1.2,1,35.7,1
CC1(C)CC(=O)C2(CC3=C(CC(C)(C)CC3=O)O2)C(=O)C1,1,-4.6,1,-3.1,1.2
CCc1cc2c(N[C@@H](C)C(=O)O)ncnc2s1,0.9,0.0,1,7.1,1
O=C(NCCCn1ccnc1)c1ccccc1NS(=O)(=O)c1ccc(F)c(F)c1,0,99.5*,0,99.2*,1.4
O=c1nc2n(c3cc(Cl)c(S(=O)(=O)N4CCOCC4)cc13)CCCCC2,1.1,9.3,0.9,-12.7,1
COc1cc(S(=O)(=O)NCCN2CCOCC2)c(OC)cc1Cl,0.4,12.5,0.9,64.6*,1.3
CCOC(=O)C(/C=N/c1cc(C)nn1-c1ccccc1)=C(\C)O,0.4,70.5*,0.3,59.0*,0.8
Cn1c(COc2ccccc2)nnc1SCc1cc(=O)[nH]c2ccccc12,0.3,77.1*,0.2,71.9*,1.3
COc1ccc(N2CCN(C(=O)CSc3nnc(-c4ccc5[nH]c(C)c(C)c5c4)o3)CC2)cc1,1,4.5,1,4.2,0.9
O=C(NCCCN1CCOCC1)c1cc(-c2ccccc2)on1,0.9,-10.7,1.1,14.4,1
C=CCn1c(SC(C)C(=O)NCc2ccc3c(c2)OCO3)nnc1C1CCCCC1 (centres undefined),0.4,57.1*,0.4,56.1*,1.8
COc1cccc(/C=N/n2c(SC)nnc2-c2ccccc2)c1O,0.7,53.5*,0.5,26.4,1.4
O=C(NCCCn1ccnc1)c1cn(-c2ccccc2)nc1-c1ccc(F)cc1,0,99.6*,0,95.7*,2.3*
C(=N\n1cnnc1)/c1ccc(N2CCOCC2)cc1,0.1,65.4*,0.3,87.9*,0.9
c1ccc(CSc2ncccn2)cc1,1,-11.4,1.1,-4.7,0.9
O=C(CN1C(=O)c2ccccc2C1=O)N1CCN(c2ccccn2)CC1,1,-1.3,1,1.6,1
COC(=O)CN(C)C1CC(=O)N(c2ccc(Cl)cc2)C1=O (centres undefined),0.8,-23.4,1.2,17.2,1.4
Cc1cc(C)n(-c2nnc(C)c(=O)[nH]2)n1,1.1,-20.1,1.2,-13.6,1
CCOC(=O)C1CCCN(c2nnnn2-c2ccccc2)C1 (centres undefined),0.2,38.9,0.6,81.4*,1.2
SMILES,CYP2C19 act,CYP2C9 inh,CYP2C9 act,CYP2C19 inhib,PLAP activator
CC(C)[C@H](NS(=O)(=O)c1ccccc1)C(=O)OCn1nnc2ccccc2c1=O,0.6,17.9,0.8,36.7,0.9
CN(c1ccccc1)S(=O)(=O)c1cc(C(=O)c2nccn2C)ccc1Cl,0,91.3*,0.1,98.7*,1.4
O=C(C1CCC1)N1CCc2cc(S(=O)(=O)Nc3ccc4c(c3)OCCO4)ccc21,1,0.3,1,1.5,1
CN1C(=O)CSc2ccc(NC(=O)NCc3cccnc3)cc21,0.4,71.5*,0.3,56.4*,1
CCNC(=O)CSc1nnc(C2CC2)n1-c1ccccc1,1.1,-12.5,1.1,-10.1,1.1
O=C(CCc1ccccc1)Nc1nncs1,0.9,-4.5,1,7.7,1.3
O=C(NCc1cccc(Cl)c1)c1cnn2c1NC(c1ccco1)CC2C(F)(F)F (centres undefined),0.5,40.9,0.6,49.4,0.8
COc1ccc(OC)c2sc(NC(=O)c3ccc(S(=O)(=O)N(C)C)cc3)nc12,1,1.3,1,-2.2,1
COc1cc(NC(=O)C2CCCN2S(=O)(=O)c2ccc3c(c2)CCC(=O)N3)cc(OC)c1 (centres undefined),0.9,60.2*,0.4,13.9,1.6
O=C(O)C1C2C=CC(C2)C1C(=O)NC1CCN(Cc2ccccc2)CC1 (centres undefined),1,20.9,0.8,-1.8,1.3
